Experimental data reported in PubChem BioAssay.

Tested on: XIP peptide (Xip251-270)
Experiment: compounds binding XIP fragment 251-270 – biochemical, small-molecule microarray, fluorescence 635/667 nm, 0.5 µg/mL protein, primary screen (AID 1183)
Conditions: fluorescence 635 nm, higher = more signal

In order of rising composite z-score:
1. C=CCC(OC(C)=O)[C@@H]1[C@@H](N(Cc2ccc(-c3cccc(C(F)(F)F)c3)o2)C(=O)Cc2ccc(F)cc2)c2cc(OCCCO)ccc2N1C(=O)c1ccc2ccccc2n1 (stereo partly specified)  -0.904
2. NC(=O)[C@@]1(CCS(=O)(=O)c2ccccc2)COC(c2ccc(OCCCO)cc2)=N1  -0.395
3. C=CCC(OC(C)=O)[C@@H]1[C@@H](N(Cc2cc3ccccc3o2)C(=O)Cc2ccc(OC)cc2)c2cc(OCCCO)ccc2N1C(=O)Cc1ccc2ccccc2c1 (stereo partly specified)  -0.375
4. C=CCNC(=O)[C@@H]1[C@H]2C(=O)O[C@H](c3ccccc3)[C@H](c3ccccc3)N2[C@H](c2ccc(O)cc2)[C@@]12C(=O)Nc1ccc(C#CC3(O)CCCCCC3)cc12  -0.251
5. COc1cccc(OC)c1C(=O)O[C@H]1[C@@H]2OC(=O)[C@H](Cc3cccc(Br)c3)C/C=C/C[C@@H](Cc3cccc(Br)c3)C(=O)O[C@H]2[C@@H](OC)O[C@@H]1CO  -0.213
6. COCC1=C([C@H](O)CCc2ccccc2)[C@H](CO)n2c(=O)n(-c3ccccc3)c(=O)n2C1  -0.0859
7. C=CCN1C(=O)[C@]2(O[C@H](CCO)[C@@H]([Si](C)(C)c3ccc(OC)cc3)[C@@H]2C)c2ccccc21  0.193
8. COc1ccc([Si](C)(C)[C@@H]2[C@@H](CCO)O[C@]3(C(=O)N(Cc4ccccc4)c4ccc(N5C(=O)c6ccccc6Oc6ccccc65)cc43)[C@H]2C)cc1  0.299
9. COCCCNC(=O)[C@@H]1c2ccccc2C(=O)N(C2CCCCC2)[C@H]1c1ccc(CO)cc1  0.339
10. C=C(CCCC)C(=O)CC[C@H](OC(C)=O)c1ccccc1OCCO  0.439
11. O=C1O[C@H](c2ccccc2)[C@H](c2ccccc2)N2[C@H]1[C@@H](C(=O)N1CCN(c3ncccn3)CC1)[C@]1(C(=O)Nc3ccccc31)[C@H]2c1ccc(O)cc1  0.458
12. O=C1C2C=CC(C(O)c3ccc([N+](=O)[O-])cc3)N(Nc3ccccc3)C2C(=O)N1c1ccccc1 (stereo unspecified)  0.467
13. CO[C@H]1O[C@H](CO)[C@@H](OC(=O)Nc2ccccc2)[C@@H]2OC(=O)[C@H](Cc3ccccc3)C/C=C/C[C@@H](Cc3ccccc3)C(=O)O[C@@H]12  0.539
14. COCCOC(=O)N1C(=O)[C@@]2(c3cc(C#CC4=CCCCC4)ccc31)[C@H](C(=O)N1CCN(c3ncccn3)CC1)[C@H]1C(=O)O[C@H](c3ccccc3)[C@H](c3ccccc3)N1[C@@H]2c1ccccc1OCCO  0.59
15. CC(C)CNC(=O)[C@@H]1c2ccccc2C(=O)N(CC23CC4CC(CC(C4)C2)C3)[C@H]1c1ccc(CO)cc1  0.613
16. O=C1C2C=CC(C(O)c3cccc(O)c3)N(Nc3ccccc3F)C2C(=O)N1c1ccccc1 (stereo unspecified)  0.632
17. CCCCC(=C=CC[C@H](O)c1ccc(OCCO)cc1)C[C@H](O)c1ccccn1  0.645
18. C=CCOC(=O)[C@H]1[C@@H]2C(=O)O[C@@H](c3ccccc3)[C@@H](c3ccccc3)N2[C@@H](c2ccc(OCCOC(=O)[C@H]3C[C@H]4C(=O)NCC(=O)N4[C@H]3c3ccc(O)cc3)cc2)[C@]12C(=O)Nc1ccc(I)cc12  0.7
19. CN1C(=O)C2C=CC(C(O)c3ccc(-c4ccccc4)s3)N(Nc3ccccc3)C2C1=O (stereo unspecified)  0.753
20. C=C(COC)C(=O)CC[C@@H](OC(C)=O)c1ccc(OCCO)cc1  0.779
21. COCCOC(=O)N1C(=O)[C@@]2(c3cc(C#CCCO)ccc31)[C@H](C(=O)N1CCN(c3ncccn3)CC1)[C@H]1C(=O)O[C@H](c3ccccc3)[C@H](c3ccccc3)N1[C@@H]2c1ccc(O)cc1  0.802
22. CCOC(=O)C1=CCC(c2cc3ccccc3[nH]2)N(S(=O)(=O)c2ccccc2[N+](=O)[O-])C1 (stereo unspecified)  0.817
23. C=C(COC)/C(=C/C[C@H](OC(=O)c1ccncc1)c1cccc(OCCO)c1)c1cnc2ccccc2c1  0.823
24. CO[C@H]1O[C@H](CO)[C@@H](OC(=O)Nc2ccc(C(F)(F)F)cc2)[C@H](OC(=O)Nc2ccccc2-c2ccccc2)[C@@H]1OC(=O)Nc1ccccc1-c1ccccc1  0.827
25. CC(=O)NCCCC[C@@H]1NC(=O)[C@@H]2C[C@H](C(=O)NCCCCCC[N+](C)(C)C)[C@H](c3ccc(O)cc3)N2C1=O  0.846
26. COc1ccc(NC(=O)O[C@H]2[C@H](OC(=O)Nc3ccc4c(c3)OCO4)[C@H](OC(=O)Nc3ccc4c(c3)OCO4)[C@@H](OC)O[C@@H]2CO)cc1  0.866
